This excerpt belongs to a sample that is enriched for hits.
AmpC no deterg: blocks E. coli AmpC beta-lactamase in detergent-free assay; AmpC nitrocefin hydrolysis, absorbance 480 nm, 0.0001% Triton; Potency, µM (series often up to 57.1 µM), inactives show top-dose activity change, negative = inhibition, actives largely listed as inhibitors; AID 485341; P00811; 330,000 compounds, 0.52% hits;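 also: potency is read from the fitted curve at half-maximal effect; plate controls were no compound for no effect and no enzyme for full effect; nearly all actives have a fitted effect of over 20% in size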
Target sequence (P00811 whole entry, looked up): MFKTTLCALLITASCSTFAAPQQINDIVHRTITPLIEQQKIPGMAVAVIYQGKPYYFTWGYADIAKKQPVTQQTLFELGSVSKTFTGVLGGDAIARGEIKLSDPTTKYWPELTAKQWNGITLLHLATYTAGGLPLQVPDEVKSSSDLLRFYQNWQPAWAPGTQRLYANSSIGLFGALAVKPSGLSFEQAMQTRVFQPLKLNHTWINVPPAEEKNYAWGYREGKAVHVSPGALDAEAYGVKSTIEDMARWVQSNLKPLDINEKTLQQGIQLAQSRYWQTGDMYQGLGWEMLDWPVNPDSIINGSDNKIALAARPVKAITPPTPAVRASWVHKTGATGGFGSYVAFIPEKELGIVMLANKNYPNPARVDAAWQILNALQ
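AmpC (5.3 nM in the dispensed reagent) in 20 mM phosphate pH 7.0 with 0.01% (detergent screen) or 0.0001% Triton X-100 was preincubated with compounds for 15 min at room temperature. Nitrocefin was then added from an 800 uM solution, and hydrolysis was followed at 480 nm.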
AmpC inh detg: inhibitors of E. coli AmpC beta-lactamase with detergent; P00811; AmpC hydrolysis of nitrocefin, absorbance 480 nm, 0.01% Triton; Potency, µM (top dose mostly 114 µM), for inactives: at the highest dose activity change, negative = inhibition, actives largely listed as inhibitors; 370,000 compounds, 0.041% hits; AID 485294;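 also: potency is read from the fitted curve at half-maximal effect; 0% = no-compound wells and -100% = no-enzyme wells; nearly all actives have a fitted effect of over 25% in size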
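20 mM phosphate pH 7.0 + 0.01% (detergent screen) or 0.0001% Triton X-100; 5.3 nM AmpC reagent; cpd preinc 15 min RT; nitrocefin (800 uM stock) to start; A480 q20 s × 4 min; Activity was normalised to no-enzyme and no-compound control wells.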
AMA1-RON2 inh: AMA1-RON2 (P. falciparum) interaction inhibition | AlphaScreen AMA1-biotinylated RON2 peptide binding | Potency, µM (series often up to 58.2 µM), for the others: at the top dose activity change, negative = inhibition, hits mostly inhibitors | 360,000 compounds, 0.2% hits;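 also: potency is read from the fitted curve at half-maximal effect; 0% = vehicle wells and -100% = peptide control; nearly all actives have a fitted effect of over 45% in size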
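AMA1 (3D7) with his tag at 25 nM final met compounds first, then biotinylated RON2 peptide at 25 nM; detection used donor plus acceptor beads, 10 µg/mL apiece, read by AlphaScreen after 30 min at room temperature.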
Shiga inhibitor: inhibitors of Shiga toxin in Vero cells; Vero cells, Shiga toxin protein synthesis inhibition reporter; inhibition, % at 38.7 µM; 290,000 compounds, 9.2% hits; AID 2315; in the data active = inhibition mostly above about 28%, no sharp cut-off; inactive = mostly below about 43%; also: 0% is about no effect
SARS PLpro yeast-1: SARS-CoV PLP inhibition in yeast. S. cerevisiae expressing SARS-CoV PLpro, growth rescue. Potency, µM (highest dose often 32.9 µM), without a hit: top-dose activity, positive = growth rescue, actives largely listed as activators. 330,000 compounds, 0.19% hits; calls by dose curve; also: potency is read from the fitted curve at half-maximal effect; 0% is about no effect; nearly all actives have a fitted effect of over 55% in size
Cycloheximide cs: affects cycloheximide protein synthesis inhibition readout, counter-screen. cell reporter, cycloheximide protein synthesis inhibition counterscreen. 300,000 compounds, 12% hits. max response, %. AID 2314; in the data active = max response mostly above about 13%, no sharp cut-off; inactive = mostly below about 14%; also: read at 38.3 µM for the half of the compounds with a filed dose; 0% is about no effect
SARS PLpro yeast-2: Rescues yeast growth by inhibiting SARS-CoV PLpro; shares compounds with SARS PLpro yeast-1; yeast expressing SARS-CoV PLpro, growth phenotype rescue; calls only; 1,000 compounds, 19% hits; call rule not given here
An asterisk follows results filed as active; i = inactive; ? = inconclusive; · = no result shown; + = active, no number; [ ] = dose if it differs, or a comment. Unless noted, calls follow the shape of the dose curve; as a rule, active = well fitted curve in the direction sought with a large enough effect; inconclusive = small, poorly fitted or top-dose-only effect, or another doubt; inactive = no such curve, though single readings can be large; an effect the other way counts as inactive or inconclusive.

SMILES	AmpC no deterg	AmpC inh detg	AMA1-RON2 inh	Shiga inhibitor	SARS PLpro yeast-1	Cycloheximide cs	SARS PLpro yeast-2
C=CCOC(=O)/C(=C/c1cccnc1)NC(=O)c1ccccc1	-10%	-3%	-2%	-7	0%	4	·
Cn1c(=O)n(C)c2cc(NC(=O)CCl)ccc21	-4%	?	-5%	12	10µM*	23*	+
CCCN(C)C[C@@H]1OCCCC[C@@H](C)Oc2ccc(NC(=O)c3ccccc3)cc2C(=O)N([C@H](C)CO)C[C@@H]1C	·	·	7%	·	·	·	·
CCC(C(=O)NC1CCCC1)n1c(SCc2cccc(C)c2)nc2ccncc21 (stereo not given)	11%	?	3%	-7	13%	-3	·
O=C1CC(c2ccc(F)cc2)Cc2nc(NCc3ccco3)ncc21 (stereo not given)	-16%	0%	0%	6	2%	-2	·
CN(CC(=O)NCc1cccnc1)S(=O)(=O)c1ccccc1	-9%	-1%	8%	-15	2%	0	·
O=C(COc1ccccc1)Nc1ccccc1Oc1ccccc1	-32%	-5%	20%	-3	6%	-2	·
Cc1ccc(N=C2C(=S)N(c3ccc(C)cc3)C(=N)N2/N=C/c2ccc(Cl)cc2)cc1	-38%	?	53%	74*	11µM*	48*	+
CCOC(=O)Cc1csc(NC(=O)c2cc(C)c(C)s2)n1	-31%	3%	-7%	·	-10%	·	·
CCOc1ccc(NC(=O)CC2S/C(=N/N=C3CCCCCC3)NC2=O)cc1 (stereo not given)	11%	1%	135%	1	?	-2	i
COc1ccc(OC)c(NC(=O)N2CCc3ccccc3C2)c1	-6%	-12%	-3%	10	5%	16	·
CC1CCC2(CC1)NC(=O)N(CC(=O)N1CC(C)CC(C)C1)C2=O (stereo not given)	-11%	·	?	·	14%	·	·
Cn1c(N)c(C(=O)COC(=O)CCc2c[nH]c3ccccc23)c(=O)n(C)c1=O	-9%	?	-5%	-13	3.5µM*	-6	i
COC(=O)C1=C(c2ccc(-c3ccccc3)c(F)c2)C[C@@H]2CC[C@H]1N2C(=O)NC1CC1	162%	9%	-3%	·	?	·	i
CN(Cc1ccccc1)C(=O)COC(=O)c1ccccc1NS(=O)(=O)c1cccc(N)c1	-34%	-1%	-20%	2	-2%	7	·
Cc1cccc(NC(=O)CSc2nnc(C3CC3)n2CC2CCCO2)c1 (stereo not given)	10%	0%	9%	-9	8%	6	·
O=c1nc2n(c3sc4c(c13)CCCC4)C(CBr)CS2 (stereo not given)	-54%	?	-10%	-13	0%	-3	·
CCOc1ccc(C(=O)Nc2ccc(NC(=O)c3cccs3)cc2)cc1[N+](=O)[O-]	-12%	-14%	-12%	-4	4µM*	1	+
COc1cccc(/C=N/NC(=O)CSc2ccccc2C)c1O	-22%	-8%	93%	37*	22µM*	17	+
CCCCn1c(N)c(N(Cc2ccccc2OC)C(=O)CSCC(=O)Nc2ccc(C)cc2)c(=O)[nH]c1=O	·	·	1%[11.6 µM]	·	·	·	·
CCOc1ccc(CCNC(=O)c2ccc(CS(=O)Cc3ccc(Cl)cc3)o2)cc1 (stereo not given)	128%	1%	0%	16	?	5	i
COCCCNc1oc(-c2ccc(COc3ccc(Cl)cc3)o2)nc1C#N	·	1%	·	·	·	·	·
CCOc1cc(CNCCSc2nnnn2C)cc(Br)c1OCc1ccc(F)cc1	173%	-14%	-10%	-12	?	-4	i
Cc1cc(C)cc(-c2nnc(SCC(=O)N3CCN(C(=O)c4ccco4)CC3)o2)c1	103%	-12%	?	24	5%	-2	·
COC(=O)c1sc(=S)sc1C(=O)OC	-13%	-11%	-2%	-7	6.3µM*	-3	?
SMILES	AmpC no deterg	AmpC inh detg	AMA1-RON2 inh	Shiga inhibitor	SARS PLpro yeast-1	Cycloheximide cs	SARS PLpro yeast-2
COCCCN1C(=O)c2ccc(C(=O)OCC(=O)NCc3cccc(OC)c3)cc2C1=O	-6%	?	-8%[11.6 µM]	·	3%	·	·
CCNC(=S)NN(c1ccccc1)c1ccccc1	-14%	-8%	-10%	9	14µM*	6	+
CCCCC(=O)Nc1ccc(C(=O)NCCN2CCOCC2)cc1	-8%	?	5%	-5	0%	1	·
Cc1ccc(NC(=O)CCNS(=O)(=O)c2ccc(Br)cc2)cc1S(=O)(=O)N1CCOCC1	-11%	?	0%	·	?	·	i
CC(=O)NC(c1ccc(C)cc1)c1cc(Cl)c2cccnc2c1O (stereo not given)	-15%	-15%	84%	-7	?	-2	+
COc1cccc(/C=N/NC(=O)c2c(C)nc3ccc(Br)cn23)c1O	-18%	4%	?	38	?	13	i
CC(C)n1nnnc1-c1cccc(Cl)c1	-4%	?	3%	8	-3%	9	·
CCCCC(=O)Nc1ccc(Cl)cn1	-11%	-12%	10%	35	2%	14	·
CCc1ccc(-n2c(=O)c3ccccc3n(CC(=O)NCCc3ccc(OC)c(OC)c3)c2=O)cc1	·	-1%	·	·	·	·	·
COc1ccc(OC)c(-c2csc(NC(=O)C3c4ccccc4Oc4ccccc43)n2)c1	-33%	?	?	-10	-9%	-2	·
O=C(c1cc(-c2ccccc2)n[nH]1)N1CCN(S(=O)(=O)c2ccccc2)CC1	-13%	?	-3%	14	5%	-2	·
COC(=O)c1ccc(N2CCN(CCNC(=O)Nc3ccc(OC)cc3)CC2)cc1	-1%	?	0%	6	?	3	i
NC(=S)N/N=C\c1ccccc1OCc1ccccc1	-39%	-11%	32%[11.6 µM]	-16	11µM*	-3	+
O=C(COC(=O)c1cc(=O)[nH]c2ccccc12)c1ccc(Br)cc1	-14%	-1%	-1%	-3	2%	-3	·
CCN1CCN(C(=O)c2cc3c(OC)c(OC)c(OC)cc3[nH]2)CC1	-4%	-15%	6%	-3	1%	-2	·
CCOc1ccc(NC(=O)CSc2ncn[nH]2)c([N+](=O)[O-])c1	-12%	-4%	-11%	-5	-3%	-3	·

Screening data as filed in PubChem BioAssay.
